# Measured values: ChEMBL document CHEMBL3988442, “University of Dundee, Small-Polar-MMV Screening Library” (2021)
# Target: Chromo domain-containing protein 1 (Saccharomyces cerevisiae (strain ATCC 204508 / S288c) (Baker's yeast)) (UniProt P32657)
# Test: ScCHD-1 Enzyme Inhibition Assay
# Type: functional
# Design: scale not given: in the data most compounds retested in dose-response had high values
# Conditions: 30 µM
# Sequence of Chromo domain-containing protein 1 (Saccharomyces cerevisiae (strain ATCC 204508 / S288c) (Baker's yeast)) (P32657 whole entry, the tested form may be a part): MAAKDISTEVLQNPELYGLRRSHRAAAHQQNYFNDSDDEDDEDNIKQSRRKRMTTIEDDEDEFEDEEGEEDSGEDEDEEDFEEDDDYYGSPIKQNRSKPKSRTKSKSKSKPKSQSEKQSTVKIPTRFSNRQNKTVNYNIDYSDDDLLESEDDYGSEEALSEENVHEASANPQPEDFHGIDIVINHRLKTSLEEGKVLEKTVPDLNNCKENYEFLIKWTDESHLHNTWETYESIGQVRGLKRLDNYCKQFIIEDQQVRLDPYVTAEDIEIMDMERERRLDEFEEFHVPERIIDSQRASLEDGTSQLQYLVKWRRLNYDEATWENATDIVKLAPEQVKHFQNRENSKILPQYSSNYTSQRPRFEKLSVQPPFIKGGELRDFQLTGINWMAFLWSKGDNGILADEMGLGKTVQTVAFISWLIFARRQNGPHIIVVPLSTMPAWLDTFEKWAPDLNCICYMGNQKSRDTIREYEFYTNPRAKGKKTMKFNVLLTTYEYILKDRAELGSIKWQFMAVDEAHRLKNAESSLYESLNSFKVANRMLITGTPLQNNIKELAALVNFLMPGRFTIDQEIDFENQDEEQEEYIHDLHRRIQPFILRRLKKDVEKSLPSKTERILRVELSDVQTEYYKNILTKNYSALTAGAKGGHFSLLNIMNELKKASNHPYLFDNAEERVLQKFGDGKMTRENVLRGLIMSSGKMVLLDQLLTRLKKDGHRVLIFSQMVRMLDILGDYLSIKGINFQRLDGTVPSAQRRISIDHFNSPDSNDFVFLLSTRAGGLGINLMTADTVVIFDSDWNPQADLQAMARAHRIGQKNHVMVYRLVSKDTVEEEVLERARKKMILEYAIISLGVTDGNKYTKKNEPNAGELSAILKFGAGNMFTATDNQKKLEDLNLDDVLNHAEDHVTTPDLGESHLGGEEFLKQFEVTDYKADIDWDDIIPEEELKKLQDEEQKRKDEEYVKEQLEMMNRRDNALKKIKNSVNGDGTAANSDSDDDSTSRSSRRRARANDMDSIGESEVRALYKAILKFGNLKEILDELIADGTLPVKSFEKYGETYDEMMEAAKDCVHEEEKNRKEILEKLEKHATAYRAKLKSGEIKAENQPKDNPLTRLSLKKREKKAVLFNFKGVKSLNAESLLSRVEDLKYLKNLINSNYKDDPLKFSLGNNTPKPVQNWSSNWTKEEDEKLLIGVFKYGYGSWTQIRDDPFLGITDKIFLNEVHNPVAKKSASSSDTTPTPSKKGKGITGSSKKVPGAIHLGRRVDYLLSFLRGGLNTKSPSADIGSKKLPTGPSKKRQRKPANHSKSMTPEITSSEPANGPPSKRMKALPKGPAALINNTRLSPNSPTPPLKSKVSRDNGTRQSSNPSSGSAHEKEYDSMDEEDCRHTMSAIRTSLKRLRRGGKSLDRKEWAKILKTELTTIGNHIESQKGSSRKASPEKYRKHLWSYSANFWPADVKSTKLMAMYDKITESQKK
row,SMILES,Percent Effect [%]
1,COCCNC(=O)C(C)n1cc(Br)cn1 (centres undefined),135
2,Cn1nccc1C1CCN(Cc2csc(-c3ncccn3)n2)CC1,-7.46
3,Cc1ccc(NS(=O)(=O)CC2=NC(=O)n3cccc3C2=O)cc1,-2.6
4,COc1ccc(C)cc1S(=O)(=O)NCC(c1cccn1C)N(C)C (centres undefined),104
5,CSc1ccc(CNC(c2ccccc2)c2nccn2C)cc1 (centres undefined),-6.68
6,CCCNC(=O)N1CCN(Cc2cc(C)no2)CC1,-7.68
7,CN(Cc1ccco1)Cc1ccccc1CNC(=O)c1ccncc1,-2.3
8,CCc1c(C)sc(NC(=O)CN2CCN(CC)CC2)c1C(=O)OC,2.67
9,COc1ccc(CN(Cc2cncn2C)CC2CCCO2)cc1OC (centres undefined),-15
10,O=c1ccc(-c2cccs2)nn1CN1CCN(Cc2ccccc2)CC1,-12.8
11,COCC1Cn2nnc(-c3cnn(C)c3)c2CN1Cc1ccc(C)s1 (centres undefined),-4.26
12,CC1CCCCN1c1nc2c(c(=O)[nH]1)CCN(Cc1cccnc1)C2 (centres undefined),-18.2
13,O=C(Nc1ccccc1)C1CN(CC2CC2)CC12CCOCC2 (centres undefined),-4.82
14,COCCN1C[C@H]2CC[C@@]3(N=C(C)N(CC4CC4)C3=O)[C@H]2C1,1.06
15,CC(C)c1cc(C(=O)N2CCN(Cc3ccsc3)CC2)n[nH]1,-3.72
16,CCc1c(C(=O)NC2CCS(=O)(=O)C2)cnn1-c1ccc(F)cc1 (centres undefined),-5.38
17,CS(=O)(=O)N1CCCC12CCCN(S(=O)(=O)c1cc(F)cc(F)c1)C2 (centres undefined),-0.985
18,COc1ccc(C2CCCCCN2S(=O)(=O)N(C)C)cc1 (centres undefined),-3.74
19,CC(Cn1ccnc1)NC(=O)NCCNC(=O)C(C)C (centres undefined),-9.78
20,O=C(NCCCn1cncn1)NCC(c1ccco1)N1CCCCC1 (centres undefined),-13.7

row,SMILES,Percent Effect [%]
1,CNC(=O)c1cc2c(nc1NCC(C)C)CCN(S(=O)(=O)C1CC1)CC2,-4.29
2,COCCN(C)CC(=O)N1C[C@H]2CC[C@@H]1CN(C(=O)c1ccncc1)C2,-5.9
3,Cc1nn(CC(C)C)c(N(C)C)c1CNCc1cc2ccccc2[nH]1,-8.01
4,CN(C)Cc1ccnc(C2CCCN2Cc2ccncc2)n1 (centres undefined),-20.6
5,O=C([C@H]1COC[C@H]2CN(Cc3ccco3)C[C@H]21)N1CCCO1,-6.91
6,Cc1cc(C)c(CNC(=O)C2CCCN(c3cnccn3)C2)c(=O)[nH]1 (centres undefined),-5.39
7,COCCNC(=O)C[C@@H]1COC[C@H]2CN(C(=O)c3cnccn3)C[C@@H]12,-3.17
8,CN(C)[C@@H]1CCN(c2ncccn2)[C@H]1Cc1ccncc1,-1.65
9,CC(CNCc1ccncc1)Oc1ccccn1 (centres undefined),-10.8
10,COc1ncccc1CN1Cc2nnn(C)c2C(COCC2CC2)C1 (centres undefined),-4.09
11,Cc1noc2nc(C3CCN(Cc4ccncc4)CC3)cc(C(F)F)c12,-4.82
12,CSc1ncccc1C(=O)N1C[C@H]2CC[C@@H]1CN(c1cnccn1)C2,0.924
13,CC(C(=O)Nc1ccc(N2CCCC2)nc1)n1ccnc1 (centres undefined),-8.67
14,Cc1ccc(Cl)cc1C(=O)N1CCC2(CC1)c1ccccc1[C@@H](N)[C@@H]2O,10.1
15,Cc1nc(CN2CCN(C(=O)c3ccn(C)c(=O)c3)CC2)cs1,-25.7
16,CNS(=O)(=O)c1ccc(C(=O)N2CCCC2c2ccccc2)o1 (centres undefined),1
17,CS(=O)(=O)NCC1CCCCN1C(=O)Nc1cccnc1N1CCCC1 (centres undefined),-19.9
18,Cc1cccc(N2CCN(CCNC(=O)C(C)n3cncn3)CC2)c1 (centres undefined),-10.7
19,CCn1nc(CC(C)C)cc1C(=O)NCCCOC,0.96
